# Sampled rows, rich in hits. Any-hit rate of the full collection: about 13%.
# A350 autofl = A350 region autofluorescence | Compound autofluorescence, 340/450 nm, Alexa 350 dye-equivalents; active compounds read high | 11% of 59,000 active | max dye-equivalent concentration, M; in the data active = max dye-equivalent concentration above about 10 nM; inconclusive = mostly about 1.1 nM to 9.6 nM
# HADH2 inhib = HADH2 (human) dehydrogenase inhibition. recombinant HADH2, NADH fluorescence, beta-hydroxybutyryl-CoA. AID 886. Potency, µM (titrated, usually from 57.1 µM), for inactives: at the top dose activity change, negative = inhibition, hits mostly inhibitors. Q99714. 3.4% of 73,000 active; also: potency is read from the fitted curve at half-maximal effect; % is scaled to controls: 0 for no effect and ±100 for the full control effect; nearly all actives have a fitted effect of over 60% in size
# Target sequence (Q99714 whole entry, looked up, one chain of several): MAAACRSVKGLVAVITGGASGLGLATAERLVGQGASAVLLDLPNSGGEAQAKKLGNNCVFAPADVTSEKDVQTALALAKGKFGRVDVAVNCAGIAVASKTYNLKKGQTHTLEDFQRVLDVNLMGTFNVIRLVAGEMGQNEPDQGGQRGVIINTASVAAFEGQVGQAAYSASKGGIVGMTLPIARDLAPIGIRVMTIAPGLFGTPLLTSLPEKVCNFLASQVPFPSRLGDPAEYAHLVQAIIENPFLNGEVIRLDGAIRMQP
#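 Buffer 100 mM Tris-HCl pH 9.0/0.01% Tween-20; HADH2 20 nM; NAD+ 1 mM; beta-hydroxybutyryl-CoA 90 uM (all final). 15 min cpd preincubation, RT.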
# HSD17B inhib = blocks hydroxysteroid 17-beta dehydrogenase activity. Q99714. recombinant HSD17B10, NADH fluorescence kinetic. Potency, µM (top dose mostly 57.1 µM), for inactives: at the top dose activity change, negative = inhibition, most hits filed as inhibitors. 7.6% of 75,000 active. AID 893;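 also: the protocol describes HADH2 (HSD17B10) and not the HSD17B4 of the title; potency is read from the fitted curve at half-maximal effect; % is scaled to controls: 0 for no effect and ±100 for the full control effect; nearly all actives have a fitted effect of over 70% in size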
#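 Enzyme plus compound, 15 min room temperature; substrate mix added (NAD+ 1 mM, beta-hydroxybutyryl-CoA 90 uM final); plates read kinetically for NADH fluorescence. HADH2 was His-tagged, E. coli-derived, 20 nM.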
# AID923 = qHTS Assay for Allosteric/Competitive Inhibitors of Caspase-1: Spectroscopic Profiling in AFC Spectral Region. 1.1% of 75,000 active. compound fluorescence, AFC spectral region (405/520 nm). Potency, µM (highest dose often 57.5 µM), inactives show top-dose fluorescence increase, usual class: activators. AID 923, 2007; also: potency is read from the fitted curve at half-maximal effect; 0% is about no effect
#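 Titrations up to 57 uM read every 20 sec for 3 min (405/520 nm) with 50 nM caspase 1 and 5 uM Ac-WEHD-AFC, pH 7.5 HEPES buffer. Fluorescence-vs-time intercept gave baseline, scaled against on-plate AFC standard.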
# 4MU fluor = 4-MU region autofluorescence; 11% of 59,000 active; AID 589; compound autofluorescence, 340/450 nm, 4-MU equivalents; active compounds read high; max dye-equivalent concentration, M; in the data active = max dye-equivalent concentration above about 10 nM; inconclusive = mostly about 1.1 nM to 9.6 nM
#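 Intrinsic fluorescence at 340/450 nm (ex/em) was read after 15 min at room temperature in pH 8.0, 100 mM Tris. Each compound concentration expressed as 4-MU-equivalent concentration from a six-point 4-MU standard series on each plate.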
# * hit, by the source's call; i = inactive; ? = inconclusive; . = no result shown; [ ] = remark or other dose. Unless noted, calls follow the shape of the dose curve; as a rule, active = well fitted curve in the direction sought with a large enough effect; inconclusive = small, poorly fitted or top-dose-only effect, or another doubt; inactive = no such curve, though single readings can be large; an effect the other way counts as inactive or inconclusive.
SMILES,A350 autofl,HADH2 inhib,HSD17B inhib,AID923,4MU fluor
COc1ccc(-n2ncc3c(NCCCN4CCOCC4)ncnc32)cc1,?,6%,32µM*,0%,i
CC1(C)CCC=[N+]1[O-],i,8%,-6%,-3%,i
CC(C)[C@@H](CC(=O)N[C@@H]1CCNC[C@H]1C(=O)N[C@H](CC(=O)N[C@@H](CCC(=O)O)CC(=O)O)Cc1c[nH]c2ccccc12)NC(=O)C[C@H](CO)NC(=O)[C@@H]1CNCC[C@H]1N,.,-11%,.,.,.
COC(=O)n1c(=O)oc2cc(S(=O)(=O)N3CCOCC3)ccc21,i,-17%,12%,2%,i
Nc1nc2ncc(=O)[nH]c2c(=O)[nH]1,.,.,25µM*,6%,.
Clc1cccc(Cl)c1C(Nc1nncs1)Nc1nncs1,i,8%[11.4 µM],2%[11.4 µM],-3%[11.5 µM],i
O=c1nc2c(-c3ccccc3F)n[nH]n2c2ccccc12,5.4e-08M*,28%,20µM*,3%,5.8e-08M*
COc1ccc(CC(NC(C)=O)C(=O)NC2CCN(c3nc(C)cc(C)c3C#N)CC2)c(OC)c1 (configuration not stated),4.8e-08M*,-21%,32µM*,3%,5.1e-08M*
CCOC(=O)c1[nH]c(C)c(/C(O)=C2\C(=O)C(=O)N(CCN(C)C)C2c2ccco2)c1C (configuration not stated),1.1e-08M*,-9%,1%,0%,?
CC(C)(C)OCC(NC(=O)C(CC(N)=O)NC(=O)OC(C)(C)C)C(=O)OC(C)(C)C (configuration not stated),i,13%,0%,1%,i
COC(=O)c1ccc(C(NC(=O)OCc2ccccc2)/C(=C/[C@@H](C)C(=O)NCc2ccc(OC)c(OC)c2)c2cccnc2)cc1 (some centres not stated),.,12%,5%,-1%,.
C=CCn1c(=N)n(CC(=O)O)c2ccccc21,i,-5%,1%,-1%,i
N#Cc1nn(-c2ccccc2)nc1N1CCCCC1,1.9e-07M*,186%,25µM*,1%,2.2e-07M*
COc1ccc(-c2oc3ncnc(NCCN4CCOCC4)c3c2-c2ccc(OC)cc2)cc1,4e-08M*,33%,25µM*,1%,5.3e-08M*
CCOc1ccc2[nH]c(=O)c(C(c3nnnn3CC3CCCO3)N3CCc4ccccc4C3)cc2c1 (configuration not stated),2.4e-07M*,-13%,25µM*,7%,1.9e-07M*
Cn1c(SCC(=O)N2CCCCCC2)nc2c([nH]c3ccccc32)c1=O,4.4e-08M*,4%,?,0%,4.5e-08M*
CC(C)C[C@@H](CC(=O)N[C@H](CC(=O)N[C@@H]1CCNC[C@H]1C(=O)N[C@H](CC(=O)N[C@@H](CCC(=O)O)CC(=O)O)CC(C)C)C(C)C)NC(=O)[C@@H]1CNCC[C@H]1N,.,-13%,.,.,.
CC(C)(Oc1ccc(-c2cccc3ccccc23)cc1)C(=O)O,i,15%[11.4 µM],2%[11.4 µM],4%[11.5 µM],i
COC(=O)C1=C(C)Nc2ccc(C)cc2S1,.,3.2µM*,-6%,2%,.
CC(C)C1Cc2c(C#N)c(N)sc(=S)c2CO1 (configuration not stated),1.1e-08M*,.,.,.,?
COc1ccc(-c2oc3ncn(CCN4CCOCC4)c(=N)c3c2-c2ccc(OC)cc2)cc1,1.9e-08M*,?,98%,1%,1.7e-08M*
O=c1[nH]c(NCCCO)nc2c1C1(CCCC1)Cc1ccccc1-2,.,?,3.2µM*,-3%,.
COCc1cc(C)nc(N2CCN(c3ccccc3)CC2)c1C#N,.,?,?,-1%,.
O=C(NCCCN1CCOCC1)c1cc2ccccc2oc1=O,2.6e-08M*,-15%,32µM*,1%,1.8e-08M*
Cc1cccc([N+](=O)[O-])c1C,.,5%,-6%,-2%,.
SMILES,A350 autofl,HADH2 inhib,HSD17B inhib,AID923,4MU fluor
Cc1sc2ncnc(SCc3ccco3)c2c1C,i,-14%,-19%,1%,i
O=C1C[C@@H](O)[C@@H](O)[C@H]2[C@@H]3C(=O)N(Cc4ccccc4)C(=O)[C@@H]3CC[C@H]12,.,-5%[11.4 µM],-1%[11.4 µM],1%[11.5 µM],.
COCCCNc1oc(COc2ccc(Cl)cc2Cl)nc1C#N,?,-17%,-7%,20%,?
COc1cc(NC(=O)c2cc3ccccc3o2)c(OC)cc1Br,.,-20%,?,3%,.
CCCCc1nc(N2CCOCC2)c(C#N)c2c1COC(C)(C)C2,9.3e-08M*,.,.,.,7.8e-08M*
O=C(NCCCN1CCOCC1)c1cccs1,3.4e-08M*,5%,4%,1%,3.2e-08M*
CCNc1ccccc1,.,7%,4%,0%,.
Cc1cc(=O)oc(C)c1C(=O)NCCC(C)C,?,-10%,-3%,-1%,i
Cn1c(=O)c(-c2cccc(Cl)c2)nc2cncnc21,?,-11%,?,9%,i
N/C(=N\O)c1cn([C@@H]2O[C@@H](CO)[C@H](O)[C@@H]2O)c2ncnc(NO)c12,i,-6%[11.4 µM],3%[11.4 µM],-1%[11.5 µM],i
Cc1cc(=O)oc2cc(OC(C)C(=O)Nc3nccs3)ccc12 (configuration not stated),i,i,-10%,4%,i
CC1(C)Cc2ccccc2-c2nc(NCCCO)n(-c3ccccc3)c(=O)c21,.,i[11.4 µM],25µM*,-2%,.
O=C(CSc1nnc2scc(-c3ccc(Cl)cc3)n12)NCc1ccc2c(c1)OCO2,4.6e-08M*,34%,?,-1%,4e-08M*
CN(C)c1oc(COc2ccc(F)cc2)nc1C#N,i,5%,-8%,1%,i
N/C(=N\c1nc2c(c(=O)[nH]1)CCCC2)Nc1ccccc1,i,11%,8%,-1%,i
O=C(O)CCc1ccc(-c2cccs2)o1,.,2µM*,20µM*,1%,.
O=C1[C@H]2[C@H]3[C@H](O)[C@H](O)C/C(=N/OC[C@@H](O)COCc4ccco4)[C@@H]3CC[C@@H]2C(=O)N1C1CCCCC1,.,18%[11.4 µM],0%[11.4 µM],-1%[11.5 µM],.
COc1ccc2c(c1)CCc1c(C(=O)Nc3ccc(OC)c(OC)c3)noc1-2,1e-08M*,10%,97%,2%,?
O=S(=O)(Nc1ccc2c(c1)OCCO2)c1cccc2cccnc12,i,5%,-1%,0%,i
O=S(=O)(c1ccc2c(c1)OCCO2)N1CCN(c2nc3ccccc3s2)CC1,i,3%,10%,0%,i
O=C(c1c[nH]c2ccc(S(=O)(=O)N3CCC4(CC3)OCCO4)cc2c1=O)N1CCOCC1,5.7e-08M*,25µM*,25µM*,1%,6.3e-08M*
COC(=O)C(CC(C)C)Oc1ccc2c(C)cc(=O)oc2c1 (configuration not stated),.,?,32µM*,-2%,.
CC1(C)S[C@@H]2[C@H](NC(=O)[C@@H](NC(=O)N3CCNC3=O)c3ccccc3)C(=O)N2[C@H]1C(=O)O,?,-16%[25.6 µM],2%[25.6 µM],-1%[25.7 µM],i
Cc1nnc(S(=O)(=O)c2ccc(N=Nc3c(N)nc(N)nc3N)cc2)s1,i,-3%[11.4 µM],9%[11.4 µM],-1%[11.5 µM],i
CCCCNc1nc(C)nc2c1nc(-c1ccccc1)n2CC1CCN(C)CC1,.,12%,25µM*,1%,.
CN(C)c1ccc(-c2cc(NCc3cccnc3)ncn2)cc1,2.6e-07M*,i,25µM*,2%,2.4e-07M*
Cc1ccc2cc(C(c3nnnn3CC3CCCO3)N3CCc4ccccc4C3)c(=O)[nH]c2c1 (configuration not stated),?,4%,-6%,9%,?
CC(C)(C)OC(=O)N[C@@H](Cc1ccccc1)c1nnc(SCC(=O)O)o1,?,5%,4%,-1%,i

# Source: PubChem (National Center for Advancing Translational Sciences (NCATS))
